# Bioassay records from PubChem.
# sEH inhibitor = soluble epoxide hydrolase inhibitors, primary screen, biochemical, human sEH; Bifunctional epoxide hydrolase 2 (Homo sapiens), P34913; 91,000 compounds, 0.34% hits; AID 707, 2007; inhibition, % at 2 µM; recombinant human sEH enzymatic activity assay; in the data active = inhibition above about 80%
# CYP2C9 inhib = blockers of cytochrome P450 2C9 activity – biochemical, luminescence, ADME assay, primary screen. P11712. CYP2C9 Supersomes, luciferin-H conversion. inhibition, % at 5 µM. 96,000 compounds, 20% hits;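 active = blocking of liver enzyme CYP2C9 beyond about 50% at 5 µM, limit read from the data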
# CYP2C19 inh = blockers of cytochrome P450 2C19 activity – biochemical, luminescence, ADME assay, primary screen. inhibition, % at 5 µM. 96,000 compounds, 21% hits. CYP2C19 Supersomes, luciferin-H EGE luminescence, 30 min. P33261;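 active = CYP2C19 inhibition above a set limit at 5 µM in the primary screen, cut at about 50% in these data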;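 also: plate controls were negative control wells for no effect and 2.5 mM tranylcypromine positive control for full effect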
# Target sequence (P33261 whole entry, looked up): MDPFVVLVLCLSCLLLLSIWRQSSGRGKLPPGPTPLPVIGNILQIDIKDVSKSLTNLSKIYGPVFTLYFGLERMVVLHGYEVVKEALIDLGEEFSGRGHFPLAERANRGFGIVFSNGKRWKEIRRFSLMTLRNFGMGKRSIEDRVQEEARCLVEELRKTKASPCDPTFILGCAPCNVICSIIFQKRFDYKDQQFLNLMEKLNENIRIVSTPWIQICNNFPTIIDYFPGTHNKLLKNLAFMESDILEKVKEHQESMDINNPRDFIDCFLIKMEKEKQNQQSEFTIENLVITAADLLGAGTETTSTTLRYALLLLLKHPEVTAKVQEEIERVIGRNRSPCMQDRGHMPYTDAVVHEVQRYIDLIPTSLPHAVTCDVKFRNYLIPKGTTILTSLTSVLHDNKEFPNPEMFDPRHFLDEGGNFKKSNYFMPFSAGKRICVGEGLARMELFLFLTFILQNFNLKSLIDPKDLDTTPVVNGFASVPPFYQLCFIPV
# CYP2C19 act = human CYP2C19 activators, primary screen, biochemical, luminescence; activation factor at 5 µM; Cytochrome P450 2C19 (Homo sapiens), P33261; recombinant CYP2C19, luciferin-H EGE luminescence; stronger effect = higher value; 0 = fully inhibited enzyme, 1 = untreated enzyme; 96,000 tested, under 10 active; AID 1025, 2008;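 active = activation factor of at least 2 at 5 µM in the primary screen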;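 also: 0 = wells with 2.5 mM tranylcypromine and 1 = vehicle-only wells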
# CYP2C9 act = human CYP2C9 activators, primary screen, biochemical, luminescence | Cytochrome P450 2C9 (Homo sapiens), P11712 | recombinant CYP2C9, luciferin-H conversion; stronger effect = higher value; factor 1 = untreated enzyme, 0 = blocked | activation factor at 5 µM | 96,000 compounds, 1.4% hits | AID 1024, 2008;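 active = activation factor of 2 or more for CYP2C9 at a 5 µM dose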;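 also: 0 = sulfaphenazole-blocked wells and 1 = vehicle-only wells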
# sEH act = soluble epoxide hydrolase activators, primary screen, biochemical, human sEH | AID 717, 2007 | 91,000 compounds, 0.04% hits | purified human sEH enzymatic activity, activator screen | activation, % at 2 µM; in the data active = activation above about 37%
# Numbers without * were called inactive; nt = not tested or not shown. Only some compounds are listed: those with a hit (about 27% of all), similar ones and a draw of the others.
SMILES,sEH inhibitor,CYP2C9 inhib,CYP2C19 inh,CYP2C19 act,CYP2C9 act,sEH act
Cc1ccc(CNC(=O)CN(C)S(=O)(=O)c2cccc3cccnc23)cc1,-10,42,88*,0.1,0.6,7
Cc1nnsc1C(=O)NNS(=O)(=O)c1ccccc1,-2,4,-13,1.1,1,0
CCN1C(=O)/C(=c2\o/c(=C3\C=Cc4ccccc4N3CC)c(=O)n2CC)SC1=S,2,33,25,0.7,0.7,-4
Cc1nnc(C)c2c(C)n(-c3ccc(Br)cc3)c(C)c12,3,-15,8,0.9,1.2,-5
O=C1C(Cl)=C(NCCCN2CCOCC2)C(=O)N1CCc1ccccc1,-14,78*,34,0.7,0.2,13
CN(C)c1ccc(C2C3C(=O)N(c4ccc(C(=O)O)cc4)C(=O)C3ON2c2ccccc2)cc1 (centres undefined),nt,11,1,1,0.9,nt
Cc1ccc(C)n1-c1ccc(-c2nnc3n2CCCCC3)s1,6,64*,37,0.6,0.4,-5
O=C(Nc1cccc2nsnc12)C1CC(=O)N(c2ccccc2)C1 (centres undefined),nt,74*,82*,0.2,0.3,nt
C=CCNc1nc(Nc2ccc(-c3nc4ccccc4o3)cc2)nc(N2CCOCC2)n1,-11,42,49,0.5,0.6,12
CC(C)n1c2ccccc2c2nnc(SCC(=O)OCN3C(=O)c4ccccc4C3=O)nc21,10,3,-8,1.1,1,-10
CCOc1ccc(NS(=O)(=O)c2ccc(NS(=O)(=O)c3ccccc3)cc2)cc1,-6,95*,55*,0.5,0,5
O=S(=O)(c1ccc(Br)s1)N1CCN(Cc2ccc3c(c2)OCO3)CC1,-23,97*,89*,0.1,0,23
O=C(CCN1CCOCC1)c1ccc2c(c1)OCCO2,-2,nt,nt,nt,nt,8
Cc1cccc(-c2nnc(SCC(=O)Nc3nc4c(s3)CCCC4)n2C)c1,-2,nt,nt,nt,nt,5
COc1cc2c(cc1OC)C1=C(C#N)CC/C(=N\S(=O)(=O)c3cccc(Cl)c3)N1CC2,1,63*,27,0.7,0.4,2
CS(=O)(=O)N1CCC(C(=O)Nc2ccc(Cl)c(C(F)(F)F)c2)CC1,43,33,34,0.7,0.7,-41
O=C(CCCCn1c(=O)[nH]c2ccccc2c1=O)NCCC1=CCCCC1,51,29,30,0.7,0.7,-52
COCc1nnc(NS(=O)(=O)c2ccc(C)cc2)s1,-2,52*,-7,1.1,0.5,5
COc1ccccc1CNc1nc2nc(C)c(C)c(=O)n2[nH]1,-6,70*,14,0.9,0.3,8
CCOc1ccc(-c2nc(CSCC(=O)NCCN3CCOCC3)c(C)o2)cc1,nt,25,32,0.7,0.8,nt
CCC(C)(C)NC(=O)C(c1cccn1C)N(C(=O)Cn1nnc2ccccc21)c1ccccc1OC (centres undefined),-4,6,-2,1,0.9,2
O=c1oc2ccccc2n1CSC1=NCCS1,10,45,88*,0.1,0.6,-11
CCCNCc1cc(OC)c(OCCC)cc1Cl,-9,nt,nt,nt,nt,5
CC(NC(=O)COc1ccccc1)C(c1ccccc1)N1CCN(C)CC1 (centres undefined),nt,14,46,0.5,0.9,nt
O=C(Nc1ccc2c(c1)OCO2)C1CCN(S(=O)(=O)c2cccc3cccnc23)CC1,nt,-179,32,0.7,2.8*,nt
COc1cc(C2C=C(C34CC5CC(CC(C5)C3)C4)NC(=S)N2)cc(OC)c1OC (centres undefined),12,54*,49,0.5,0.5,-10
O=C(CCCN1CCC(c2ccccc2)C1)c1ccc2c(c1)OCCO2 (centres undefined),-3,19,72*,0.3,0.8,2
CCCCN=c1scc(-c2ccc3c(c2)NC(=O)CO3)n1N=C1CCCC1,2,1,1,1,1,2
